Assay results as given in PubChem BioAssay (EPA / NIEHS).
Calls of active or inactive are those of the source. Rule for the calls: active = hit-call score of the fitted dose curve at least 0.9, where 1 is the maximum; inactive = score below 0.9.

How the values were obtained:
[1] = read-out: Tissue plasminogen activator (tPA), PLAT (gene 5327); test: BSK_BE3C_tPA: BioMAP Diversity Plus: BE3C Assay for Tissue plasminogen activator (tPA) Biomarker Activity (AID 2283041); details: primary human bronchial epithelial cells; actives raise or lower the signal;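 note: tPA level quantified by ELISA one day after compound addition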
In short: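 Using human lung primary bronchial epithelial cells, tPA was measured by ELISA 24 h after dosing; data fitted relative to DMSO.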

[2] = read-out: Interleukin-8 (IL8), CXCL8 (gene 3576); test: BSK_CASM3C_IL8: BioMAP Diversity Plus: CASM3C Assay for Interleukin-8 (IL8) Biomarker Activity (AID 2283042); details: primary human coronary artery smooth muscle cells; actives raise or lower the signal;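 note: IL-8 protein level quantified by ELISA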
[3] = read-out: Human Leukocyte Antigen - DR isotype (HLADR), HLA-DRA (gene 3122); test: BSK_CASM3C_HLADR: BioMAP Diversity Plus: CASM3C Assay for Human Leukocyte Antigen - DR isotype (HLADR) Biomarker Activity (AID 2283043); details: primary human coronary artery smooth muscle cells; actives raise or lower the signal;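 note: cell-surface HLA-DR protein level quantified by ELISA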
[4] = read-out: Low-density lipoprotein receptor (LDLR), LDLR (gene 3949); test: BSK_CASM3C_LDLR: BioMAP Diversity Plus: CASM3C Assay for Low-density lipoprotein receptor (LDLR) Biomarker Activity (AID 2283045); details: primary human coronary artery smooth muscle cells; actives raise or lower the signal;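 note: LDLR protein level on the cell surface quantified by ELISA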
[5] = read-out: Monocyte Chemoattractant Protein-1 (MCP1), CCL2 (gene 6347); test: BSK_CASM3C_MCP1: BioMAP Diversity Plus: CASM3C Assay for Monocyte Chemoattractant Protein-1 (MCP1) Biomarker Activity (AID 2283046); details: primary human coronary artery smooth muscle cells; actives raise or lower the signal;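 note: MCP-1 level quantified by ELISA 24 h after dosing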
[6] = BSK_CASM3C_Proliferation: Cell Proliferation Assessment in the BioMAP Diversity Plus: CASM3C Assay (AID 2283047); details: primary human coronary artery smooth muscle cells;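 note: sulforhodamine B total protein stain as relative cell number at 560 nm; sub-confluent cells exposed 48 h before staining; fitted both ways against DMSO so gain or loss of cell number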
[7] = read-out: Monokine induced gamma interferon (MIG), CXCL9 (gene 4283); test: BSK_CASM3C_MIG: BioMAP Diversity Plus: CASM3C Assay for Monokine induced gamma interferon (MIG) Biomarker Activity (AID 2283048); details: primary human coronary artery smooth muscle cells; actives raise or lower the signal;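 note: MIG protein level measured by ELISA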
[8] = read-out: serum amyloid A (SAA), SAA1 (gene 6288); test: BSK_CASM3C_SAA: BioMAP Diversity Plus: CASM3C Assay for serum amyloid A (SAA) Biomarker Activity (AID 2283049); details: primary human coronary artery smooth muscle cells; actives raise or lower the signal;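 note: SAA protein level quantified by ELISA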
[9] = BSK_CASM3C_SRB: Viability Assessment in the BioMAP Diversity Plus: CASM3C Assay (AID 2283050); details: primary human coronary artery smooth muscle cells;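 note: cells exposed to compound for 24 h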
[10] = read-out: Thrombomodulin, THBD (gene 7056); test: BSK_CASM3C_Thrombomodulin: BioMAP Diversity Plus: CASM3C Assay for Thrombomodulin Biomarker Activity (AID 2283051); details: primary human coronary artery smooth muscle cells; actives raise or lower the signal;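 note: thrombomodulin protein level measured by ELISA 24 h after dosing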
[11] = read-out: Tissue Factor, F3 (gene 2152); test: BSK_CASM3C_TissueFactor: BioMAP Diversity Plus: CASM3C Assay for Tissue Factor Biomarker Activity (AID 2283052); details: primary human coronary artery smooth muscle cells; actives raise or lower the signal;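 note: cell surface tissue factor protein level read by ELISA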
[12] = read-out: Interferon-gamma inducible Protein 10 (IP10), CXCL10 (gene 3627); test: BSK_hDFCGF_IP10: BioMAP Diversity Plus: hDFCGF Assay for Interferon-gamma inducible Protein 10 (IP10) Biomarker Activity (AID 2283053); details: primary human foreskin fibroblasts; actives raise or lower the signal
In short: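 Chemical-treated human skin fibroblasts (primary) were sampled at 24 h for IP-10 by ELISA. Both increases and decreases relative to DMSO were scored.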

[13] = read-out: Urokinase-type plasminogen activator receptor (uPAR), PLAUR (gene 5329); test: BSK_CASM3C_uPAR: BioMAP Diversity Plus: CASM3C Assay for Urokinase-type plasminogen activator receptor (uPAR) Biomarker Activity (AID 2283054); details: primary human coronary artery smooth muscle cells; actives raise or lower the signal;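 note: cell-surface uPAR protein level quantified by ELISA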
[14] = read-out: Vascular cell adhesion molecule 1 (VCAM1), VCAM1 (gene 7412); test: BSK_CASM3C_VCAM1: BioMAP Diversity Plus: CASM3C Assay for Vascular cell adhesion molecule 1 (VCAM1) Biomarker Activity (AID 2283055); details: primary human coronary artery smooth muscle cells; actives raise or lower the signal;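 note: VCAM-1 protein level quantified by ELISA on the cells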
[15] = read-out: Collagen III, COL3A1 (gene 1281); test: BSK_hDFCGF_CollagenIII: BioMAP Diversity Plus: hDFCGF Assay for Collagen III Biomarker Activity (AID 2283056); details: primary human foreskin fibroblasts; actives raise or lower the signal
In short: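 Human foreskin fibroblast primary cultures sampled 24 h after dosing; Collagen III quantified by ELISA. Signal fitted bidirectionally against DMSO baseline.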

[16] = read-out: Epidermal growth factor receptor (EGFR), EGFR (gene 1956); test: BSK_hDFCGF_EGFR: BioMAP Diversity Plus: hDFCGF Assay for Epidermal growth factor receptor (EGFR) Biomarker Activity (AID 2283057); details: primary human foreskin fibroblasts; actives raise or lower the signal
In short: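 Cell-based multiplexed assay in primary human foreskin fibroblasts. EGFR is read by ELISA 24 h after treatment and compared with DMSO controls.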

[17] = read-out: Interleukin-8 (IL8), CXCL8 (gene 3576); test: BSK_hDFCGF_IL8: BioMAP Diversity Plus: hDFCGF Assay for Interleukin-8 (IL8) Biomarker Activity (AID 2283058); details: primary human foreskin fibroblasts; actives raise or lower the signal
In short: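 Primary human foreskin fibroblasts (hDFCGF system) dosed with chemical; IL-8 measured by ELISA 24 hours later. Bidirectional curve fitting relative to DMSO baseline; cytotoxicity tracked in parallel cultures by SRB total protein staining.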

[18] = BSK_hDFCGF_Proliferation: Cell Proliferation Assessment in the BioMAP Diversity Plus: hDFCGF Assay (AID 2283059); details: primary human foreskin fibroblasts;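 note: curves fitted for both rise and fall of signal versus DMSO baseline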
In short: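 This proliferation readout used SRB total-protein staining of human foreskin fibroblasts […], normalized to DMSO with bidirectional curve fitting.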

[19] = read-out: Macrophage colony-stimulating factor (MCSF), CSF1 (gene 1435); test: BSK_CASM3C_MCSF: BioMAP Diversity Plus: CASM3C Assay for Macrophage colony-stimulating factor (MCSF) Biomarker Activity (AID 2283044); details: primary human coronary artery smooth muscle cells; actives raise or lower the signal;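 note: M-CSF protein amount quantified by ELISA after 24 h exposure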
[20] = read-out: Macrophage colony-stimulating factor (MCSF), CSF1 (gene 1435); test: BSK_hDFCGF_MCSF: BioMAP Diversity Plus: hDFCGF Assay for Macrophage colony-stimulating factor (MCSF) Biomarker Activity (AID 2283060); details: primary human foreskin fibroblasts; actives raise or lower the signal
In short: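 Human foreskin fibroblast primary cultures; M-CSF measured by ELISA 24 hours after chemical dosing. Bidirectional fitting relative to DMSO, with overt cytotoxicity tracked by parallel SRB total-protein staining (0.1% SRB, 10% TCA fixation, 560 nm).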

Measured: outcome

NC(N)=O
not listed: [19] | [20]
inactive: all other assays above

OC[C@H]1O[C@@](CO)(O[C@H]2O[C@H](CO)[C@@H](O)[C@H](O)[C@H]2O)[C@@H](O)[C@@H]1O
not listed: [18]
inactive: all other assays above

CCCCCCCC/C=C\CCCCCCCC(=O)OC[C@@H](O)[C@H]1OC[C@H](O)[C@H]1O
not listed: [18]
inactive: all other assays above

FC(F)(F)COC(OCC(F)(F)F)OCC(F)(F)F
not listed: [18]
inactive: all other assays above

C[Si](C)(C)C(F)(F)C(F)(F)C(F)(F)F
not listed: [18]
inactive: all other assays above

O=C(O)c1ccc2c(c1)nc(C(=O)NC1CCN(C3CC3)CC1)n2Cc1cc(-c2ccc(Cl)s2)on1
not listed: [18]
inactive: all other assays above

NC(=O)N1c2ccccc2C=Cc2ccccc21
not listed: [18]
inactive: all other assays above
